Data taken from PubChem BioAssay (EPA / NIEHS).
The source made the active and inactive calls. How the source made its calls: active means hit-call score of the fitted dose curve at least 0.9, where 1 is the maximum; inactive means score below 0.9.

Assays:
[1] = ATG_CRE_CIS: Attagene CIS-FACTORIAL HepG2 Assay for human cAMP Responsive Element (CRE) binding protein 3 (AID 2282926); details: HepG2 CRE cis-reporter, Attagene multiplexed mRNA; actives raise or lower the signal
In short: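 HepG2 cells transiently transfected with a multiplexed reporter library (CRE-driven unit among them) were dosed for 24 h. Reporter mRNA was quantified by RT-PCR, fluorescent labelling, HpaI digestion and capillary electrophoresis, with bidirectional fitting against DMSO baseline.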

[2] = target: CCAAT/enhancer-binding protein beta (Homo sapiens) (UniProt P17676); experiment: ATG_C_EBP_CIS: Attagene CIS-FACTORIAL HepG2 Assay for human CCAAT/Enhancer Binding Protein (C/EBP) beta (AID 2282927); details: HepG2 Attagene cis-factorial transcription factor reporter; actives raise or lower the signal
In short: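 Changes in reporter mRNA, rather than exogenous chimeric receptor activity, reflect native C/EBP signalling in transfected HepG2 cells dosed for 24 h; transcripts are detected by RT-PCR and capillary electrophoresis.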

[3] = ATG_CMV_CIS: Attagene CIS-FACTORIAL HepG2 Assay for human CMV (Internal Marker) (AID 2282928); details: HepG2 CMV promoter reporter, transcription factor profiling; actives raise or lower the signal;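 further: endpoint acts as a background internal control marker rather than a target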
In short: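 CMV internal-marker background readout in transiently transfected HepG2 cells bearing cis-regulated reporter units. Reporter mRNA is measured 24 h after dosing by RT-PCR and capillary electrophoresis, with bidirectional fitting against DMSO.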

[4] = ATG_DR4_LXR_CIS: Attagene CIS-FACTORIAL HepG2 Assay for human Liver X Receptor (LXR), DR4 submotif (AID 2282929); details: HepG2 Attagene DR4 cis-reporter, mRNA transcription; actives raise or lower the signal
In short: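 After transient transfection with multiplexed cis-promoter reporter units, HepG2 cells received test chemicals for 24 h. Reporter mRNA induction, detected by fluorescence after RT-PCR and capillary electrophoresis, was scored relative to DMSO.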

[5] = ATG_AP_2_CIS: Attagene CIS-FACTORIAL HepG2 Assay for human Activator Protein 2 (AP-2) (AID 2282932); details: HepG2 AP-2 cis-reporter, Attagene transcription factor profiling; actives raise or lower the signal
In short: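 HepG2, transient MRTU transfection, cis-regulated reporters; 24 h compound exposure; RNA isolated, RT-PCR, 6-FAM labelling, HpaI digest, CE fluorescence. DMSO = negative control/baseline, bidirectional fit.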

[6] = ATG_E_Box_CIS: Attagene CIS-FACTORIAL HepG2 Assay for human Enhancer Box (E-box) (AID 2282936); details: HepG2 E-box cis-reporter transcription, actives raise or lower the signal
In short: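 Cells: HepG2 (human liver), transient MRTU transfection. Exposure 24 h. RNA → oligo(dT) RT → PCR → 6-FAM label → HpaI → CE. Activity fitted both directions relative to DMSO.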

[7] = ATG_EGR_CIS: Attagene CIS-FACTORIAL HepG2 Assay for human Early Growth Response 1 (EGR1) (AID 2282938); details: HepG2 Attagene CIS-FACTORIAL EGR reporter mRNA; actives raise or lower the signal
In short: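 Fluorescent capillary-electrophoresis signal of reporter cDNA fragments serves as read-out. HepG2 cells bear transiently transfected cis-promoter reporter units and are exposed 24 h; gain- or loss-of-signal is fitted against DMSO.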

[8] = ATG_M_19_CIS: Attagene CIS-FACTORIAL HepG2 Assay for M19 Transcription Factor (Internal Marker) (AID 2282939); details: HepG2 Attagene CIS-FACTORIAL M19 internal marker reporter; actives raise or lower the signal
In short: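 HepG2 cells transiently transfected with cis-regulated multiple reporter transcription units were dosed for 24 h; reporter mRNA was quantified by RT-PCR, 6-FAM primer-extension labelling, HpaI digestion and capillary electrophoresis, with bidirectional fitting against DMSO baseline.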

[9] = ATG_Ets_CIS: Attagene CIS-FACTORIAL HepG2 Assay for human Erythroblast Transformation Specific (ETS) (AID 2282941); details: HepG2 ETS cis-reporter transcription, actives raise or lower the signal
In short: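 HepG2 cells transfected with multiple cis-regulated reporter units measuring endogenous ETS-driven transcription, 24 h after dosing. Reporter mRNA quantified by RT-PCR with capillary electrophoresis; bidirectional fit relative to DMSO.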

[10] = target: Hepatocyte nuclear factor 3-beta (Homo sapiens) (UniProt Q9Y261); experiment: ATG_FoxA2_CIS: Attagene CIS-FACTORIAL HepG2 Assay for human Forkhead box A2 (FOXA2) (AID 2282942); details: HepG2 cis-reporter transcription factor activity, 24 h; actives raise or lower the signal
In short: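 Fluorescence signal of reporter cDNA fragments, separated by capillary electrophoresis, reflects endogenous transcription factor activity in transfected HepG2 after 24 h. Both increases and decreases fitted against DMSO.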

[11] = ATG_FoxO_CIS: Attagene CIS-FACTORIAL HepG2 Assay for human Forkhead box O (FoxO) (AID 2282943); details: HepG2 Attagene cis-reporter, FoxO element, mRNA; actives raise or lower the signal
In short: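 Human hepatoma HepG2 cells carry transiently introduced reporter transcription units controlled by cis promoter elements. Chemical treatment lasted 24 h, and mRNA signal was compared with DMSO.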

[12] = ATG_GATA_CIS: Attagene CIS-FACTORIAL HepG2 Assay for human GATA Binding Protein (AID 2282944); details: HepG2 GATA cis-element reporter, Attagene multiplex mRNA; actives raise or lower the signal
In short: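 HepG2 cells transiently transfected with multiplexed cis-element reporter units reflecting endogenous transcription factor activity; reporter mRNA measured after 24 h dosing by RT-PCR, 6-FAM labeling, HpaI digestion and capillary electrophoresis. Bidirectional fitting versus DMSO baseline.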

[13] = ATG_M_32_CIS: Attagene CIS-FACTORIAL HepG2 Assay for M32 Transcription Factor (Internal Marker) (AID 2282949); details: HepG2 Attagene cis-factorial M32 reporter, mRNA; actives raise or lower the signal;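 further: background control marker of the multiplexed CIS panel rather than a real target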
In short: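 Fluorescent capillary electrophoresis peaks of HpaI-digested, FAM-labelled RT-PCR reporter products give the signal. Source: transiently transfected human liver HepG2 cells, 24 h after chemical dosing; bidirectional fitting against DMSO.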

[14] = ATG_M_06_CIS: Attagene CIS-FACTORIAL HepG2 Assay for M06 Transcription Factor (Internal Marker) (AID 2282950); details: HepG2 Attagene CIS-FACTORIAL M06 internal marker reporter; actives raise or lower the signal
In short: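 HepG2 cells transiently transfected with cis-regulated multiple reporter transcription units were exposed to chemical for 24 h; reporter mRNA was quantified by RT-PCR, 6-FAM primer labelling, HpaI digestion and capillary electrophoresis, fitted bidirectionally against DMSO.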

[15] = ATG_PXRE_CIS: Attagene CIS-FACTORIAL HepG2 Assay for human Pregnane X Receptor Element (PXRE) (AID 2282957); details: HepG2 Attagene CIS-FACTORIAL PXRE reporter, mRNA; actives raise or lower the signal
In short: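 HepG2 cells transiently transfected with cis-regulated multiple reporter transcription units; endogenous factor activity measured as reporter mRNA 24 h after dosing. RT-PCR, fluorescent primer extension, HpaI digestion, capillary electrophoresis; bidirectional fit versus DMSO baseline.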

[16] = ATG_Sox_CIS: Attagene CIS-FACTORIAL HepG2 Assay for human SRY-box transcription factor (SOX) (AID 2282960); details: HepG2 Attagene cis-factorial SOX reporter, mRNA; actives raise or lower the signal
In short: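 Using transiently transfected HepG2 cells, reporter transcription driven by cis elements was assessed 24 h after dosing. Signal was fluorescence of capillary-separated RT-PCR products, with DMSO defining baseline activity.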

[17] = target: Transcription factor Sp1 (Homo sapiens) (UniProt P08047); experiment: ATG_Sp1_CIS: Attagene CIS-FACTORIAL HepG2 Assay for human Specificity Protein 1 (Sp1) (AID 2282961); details: HepG2 Sp1 cis-reporter transcription, actives raise or lower the signal
In short: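 After transient transfection of HepG2 cells with cis-promoter reporter units and 24 h chemical treatment, reporter transcripts were quantified by RT-PCR and capillary electrophoresis fluorescence. Gain- and loss-of-signal fitted against DMSO.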

[18] = ATG_SREBP_CIS: Attagene CIS-FACTORIAL HepG2 Assay for human Sterol Regulatory Element Binding (SREBP) (AID 2282962); details: HepG2 Attagene cis-factorial SREBP reporter, mRNA; actives raise or lower the signal
In short: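 HepG2 cells transiently transfected with multiplexed cis-promoter reporter units sensing endogenous transcription factors; reporter mRNA measured 24 h after dosing by RT-PCR, 6-FAM labeling, HpaI digestion and capillary electrophoresis. Bidirectional fit versus DMSO.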

[19] = target: Signal transducer and activator of transcription 3 (Homo sapiens) (UniProt P40763); experiment: ATG_STAT3_CIS: Attagene CIS-FACTORIAL HepG2 Assay for human Signal Transducer and Activator of Transcription 3 (STAT3) (AID 2282963); details: HepG2, Attagene cis-factorial STAT3 reporter transcription; actives raise or lower the signal
In short: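 Endogenous STAT3-responsive cis-element activity was read in transiently transfected HepG2 cells after 24 h treatment. Reporter transcripts were quantified via RT-PCR and capillary electrophoresis, with DMSO as negative control and bidirectional curve fitting.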

[20] = ATG_TA_CIS: Attagene CIS-FACTORIAL HepG2 Assay for human TA Basal Promoter (AID 2282964); details: HepG2 Attagene CIS-factorial TA basal promoter reporter; actives raise or lower the signal
In short: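 HepG2 cells transiently transfected with multiplexed cis-promoter reporter units, dosed 24 h. Reporter mRNA measured by RT-PCR, 6-FAM labelling, HpaI digestion and capillary electrophoresis; bidirectional fit versus DMSO baseline, serving as background control.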

Measured: AC50

Chain of Hepatocyte nuclear factor 3-beta (Homo sapiens) (Q9Y261 whole entry, looked up, the tested form may be a part): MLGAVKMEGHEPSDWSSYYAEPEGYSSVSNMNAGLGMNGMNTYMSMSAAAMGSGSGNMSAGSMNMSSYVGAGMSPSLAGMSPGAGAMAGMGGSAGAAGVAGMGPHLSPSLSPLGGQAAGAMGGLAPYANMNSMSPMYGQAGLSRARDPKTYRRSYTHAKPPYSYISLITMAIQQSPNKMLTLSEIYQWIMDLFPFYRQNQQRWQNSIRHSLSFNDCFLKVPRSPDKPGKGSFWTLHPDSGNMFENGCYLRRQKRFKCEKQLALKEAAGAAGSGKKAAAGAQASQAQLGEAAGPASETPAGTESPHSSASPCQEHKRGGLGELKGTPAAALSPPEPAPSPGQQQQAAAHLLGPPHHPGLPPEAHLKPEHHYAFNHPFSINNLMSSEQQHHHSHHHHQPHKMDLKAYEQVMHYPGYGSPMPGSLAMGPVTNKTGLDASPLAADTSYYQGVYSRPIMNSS
Chain of CCAAT/enhancer-binding protein beta (Homo sapiens) (P17676 whole entry, looked up): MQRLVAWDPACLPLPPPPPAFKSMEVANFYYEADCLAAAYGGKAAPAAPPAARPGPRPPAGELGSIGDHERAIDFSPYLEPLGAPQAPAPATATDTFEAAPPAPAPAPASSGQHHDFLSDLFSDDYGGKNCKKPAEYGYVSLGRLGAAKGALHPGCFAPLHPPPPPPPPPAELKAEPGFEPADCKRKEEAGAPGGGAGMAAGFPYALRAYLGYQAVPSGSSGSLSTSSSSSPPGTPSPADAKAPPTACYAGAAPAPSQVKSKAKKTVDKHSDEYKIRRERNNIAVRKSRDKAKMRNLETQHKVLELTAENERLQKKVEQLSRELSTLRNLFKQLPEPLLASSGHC
Chain of Signal transducer and activator of transcription 3 (Homo sapiens) (P40763 whole entry, looked up): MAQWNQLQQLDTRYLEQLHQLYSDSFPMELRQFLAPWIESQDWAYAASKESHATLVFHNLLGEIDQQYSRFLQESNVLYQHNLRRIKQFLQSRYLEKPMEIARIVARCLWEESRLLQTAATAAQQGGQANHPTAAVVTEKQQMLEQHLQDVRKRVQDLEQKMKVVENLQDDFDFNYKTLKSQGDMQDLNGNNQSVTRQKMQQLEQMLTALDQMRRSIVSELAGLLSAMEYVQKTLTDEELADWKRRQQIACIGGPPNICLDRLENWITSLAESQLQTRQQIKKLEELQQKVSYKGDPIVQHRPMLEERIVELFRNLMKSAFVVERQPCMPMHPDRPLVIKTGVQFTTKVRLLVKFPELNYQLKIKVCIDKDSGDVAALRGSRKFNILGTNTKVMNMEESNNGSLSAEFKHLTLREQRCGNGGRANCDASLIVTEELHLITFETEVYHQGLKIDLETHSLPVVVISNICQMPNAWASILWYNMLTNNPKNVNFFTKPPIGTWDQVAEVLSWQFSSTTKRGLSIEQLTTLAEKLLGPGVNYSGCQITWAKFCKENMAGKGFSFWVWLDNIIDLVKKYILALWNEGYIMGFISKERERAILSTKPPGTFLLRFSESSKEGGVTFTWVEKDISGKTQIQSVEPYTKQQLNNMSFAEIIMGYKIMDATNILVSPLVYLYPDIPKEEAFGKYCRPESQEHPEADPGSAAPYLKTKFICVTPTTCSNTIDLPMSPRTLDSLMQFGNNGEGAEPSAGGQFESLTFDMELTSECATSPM
Chain of Transcription factor Sp1 (Homo sapiens) (P08047 whole entry, looked up): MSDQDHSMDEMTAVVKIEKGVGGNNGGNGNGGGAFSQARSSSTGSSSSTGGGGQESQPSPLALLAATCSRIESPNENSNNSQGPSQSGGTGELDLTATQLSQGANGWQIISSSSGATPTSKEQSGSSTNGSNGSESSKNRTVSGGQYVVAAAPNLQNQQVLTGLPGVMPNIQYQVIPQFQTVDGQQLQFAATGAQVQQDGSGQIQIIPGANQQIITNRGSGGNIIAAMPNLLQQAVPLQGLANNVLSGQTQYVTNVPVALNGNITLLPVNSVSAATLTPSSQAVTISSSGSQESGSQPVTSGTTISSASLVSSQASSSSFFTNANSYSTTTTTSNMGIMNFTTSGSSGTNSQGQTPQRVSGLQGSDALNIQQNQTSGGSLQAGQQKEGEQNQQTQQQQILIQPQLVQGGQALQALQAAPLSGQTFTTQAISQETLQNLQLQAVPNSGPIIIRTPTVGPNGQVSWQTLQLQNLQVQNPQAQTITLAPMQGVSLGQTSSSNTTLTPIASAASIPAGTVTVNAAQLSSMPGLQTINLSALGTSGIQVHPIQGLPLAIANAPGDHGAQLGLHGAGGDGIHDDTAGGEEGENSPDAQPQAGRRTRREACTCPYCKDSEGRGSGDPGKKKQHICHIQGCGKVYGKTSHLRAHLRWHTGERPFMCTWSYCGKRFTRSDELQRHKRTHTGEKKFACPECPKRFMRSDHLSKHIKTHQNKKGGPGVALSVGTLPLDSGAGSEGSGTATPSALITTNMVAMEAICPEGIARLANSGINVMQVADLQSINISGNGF

O=[N+]([O-])c1cc(C(F)(F)F)c(Cl)c([N+](=O)[O-])c1Cl
inactive: [1] | [2] | [5] | [8] | [9] | [10] | [11] | [12] | [13] | [14] | [15] | [18] | [19] | [20]
active: [3] 5.9 µM | [4] 5.08 µM | [6] 5.43 µM | [7] 4.82 µM | [16] 5.81 µM | [17] 6.68 µM

CCC(C)c1cc([N+](=O)[O-])cc([N+](=O)[O-])c1OC(=O)C=C(C)C (stereo not given)
active: [2] 100 µM | [6] 17.7 µM | [7] 27.7 µM | [9] 100 µM | [11] 57.3 µM | [15] 0.787 µM | [16] 53.7 µM | [17] 26.2 µM | [19] 80.1 µM | [20] 100 µM
inactive: [1] | [3] | [4] | [5] | [8] | [10] | [12] | [13] | [14] | [18]

CCC(C)(C)O
inactive: [1] | [2] | [3] | [4] | [5] | [6] | [7] | [8] | [9] | [10] | [11] | [12] | [13] | [14] | [15] | [16] | [17] | [18] | [19] | [20]

COC(C)(C)CCC[C@H](C)C/C=C/C(C)=C/C(=O)OC(C)C
inactive: [1] | [2] | [5] | [6] | [8] | [9] | [10] | [11] | [12] | [13] | [14] | [16] | [17] | [18] | [19] | [20]
active: [3] 100 µM | [4] 72.9 µM | [7] 82.3 µM | [15] 1.43 µM

CNC(=O)Oc1cc(C)c(SC)c(C)c1
active: [3] 17.4 µM | [7] 100 µM | [15] 26.7 µM | [16] 27.1 µM
inactive: [1] | [2] | [4] | [5] | [6] | [8] | [9] | [10] | [11] | [12] | [13] | [14] | [17] | [18] | [19] | [20]

Nc1ccccc1C(=O)Oc1ccc2ccccc2c1
inactive: [1] | [2] | [6] | [7] | [10] | [13] | [14] | [15] | [20]
active: [3] 77 µM | [4] 63.9 µM | [5] 66.8 µM | [8] 166 µM | [9] 75.7 µM | [11] 147 µM | [12] 143 µM | [16] 166 µM | [17] 56.2 µM | [18] 65.5 µM | [19] 74.5 µM

CCc1cc(C)cc(CC)c1-c1c(OC(=O)C(C)(C)C)n2n(c1=O)CCOCC2
inactive: [1] | [2] | [3] | [4] | [5] | [6] | [7] | [8] | [9] | [10] | [11] | [12] | [13] | [14] | [16] | [17] | [18] | [19] | [20]
active: [15] 9.48 µM
